Compounds without any hit were thinned out: in the full panel of roughly 79,000, 15% have a hit. The source made the active and inactive calls. Cut-off read from the data, not from the text of the source: active = growth inhibition above about 70%; inactive = the rest.
Assays:
[1] = NCI Yeast Anticancer Drug Screen. Data for the rad50 strain (AID 155);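 note: 0% = growth of vehicle-only cultures of the same strain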; conditions: S. cerevisiae rad50 strain growth inhibition, stronger effect = higher value
Method in brief: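 Genetically altered yeast (DNA repair pathway); compound treatment; growth inhibition vs vehicle ctrl.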

[2] = NCI Yeast Anticancer Drug Screen. Data for the mec2-1 strain (AID 157); conditions: S. cerevisiae mec2-1 strain, stronger effect = higher value
Method in brief: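 Yeast mec2-1 mutant treated with compound. Readout: growth inhibition vs vehicle controls.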

[3] = NCI Yeast Anticancer Drug Screen. Data for the sgs1 mgt1 strain (AID 161);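 note: 0% = growth of cultures given vehicle only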; conditions: S. cerevisiae sgs1 mgt1 strain, stronger effect = higher value
Method in brief: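 Mutant yeast exposed to compound; growth scored against vehicle-only wells.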

[4] = NCI Yeast Anticancer Drug Screen. Data for the cln2 rad14 strain (AID 165);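 note: 0% = growth equal to vehicle treated cultures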; conditions: S. cerevisiae cln2 rad14 strain, stronger effect = higher value
Method in brief: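 cln2 rad14 yeast strain; compound exposure; growth inhibition read vs vehicle controls.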

[5] = NCI Yeast Anticancer Drug Screen. Data for the bub3 strain (AID 167); conditions: S. cerevisiae bub3 mutant strain, stronger effect = higher value
Method in brief: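 Yeast carrying a defined mutation is treated with each compound, and growth is compared with that of vehicle-exposed cells to give inhibition.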

[6] = NCI Yeast Anticancer Drug Screen. Data for the mlh1 rad18 strain (AID 175); conditions: S. cerevisiae mlh1 rad18 strain growth inhibition, stronger effect = higher value
Method in brief: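 Yeast w/ defined DNA-repair lesions; compound exposure; growth vs vehicle controls → % inhibition.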

[7] = at 5.0 µM (retest, dose inferred, filed as 0.5)
[8] = at 50.0 µM (retest, dose inferred, filed as 5.0)

Measured: growth inhibition

Fc1ccc(CN2COc3c(cc(Cl)c4cccnc34)C2)cc1
inactive: [1]; [7] 9% | [2]; [7] 1% | [3]; [7] 2% | [4]; [7] -8% | [5]; [7] -5% | [6]; [7] 11%
active: [1]; [8] 97% | [1]; at 50.0 µM 99.2% | [2]; [8] 97% | [2]; at 50.0 µM 99.6% | [3]; [8] 99% | [3]; at 50.0 µM 99.6% | [4]; [8] 98% | [4]; at 50.0 µM 99.3% | [5]; [8] 99% | [5]; at 50.0 µM 99.5% | [6]; [8] 99% | [6]; at 50.0 µM 99.5%

COc1cc(NS(C)(=O)=O)ccc1Nc1c2ccccc2nc2ccccc12
inactive: [1]; [7] 67% | [2]; [7] -5% | [2]; [8] 57% | [2]; at 50.0 µM 42.5% | [3]; [7] 9% | [3]; [8] 44% | [3]; at 50.0 µM 37.2% | [4]; [7] 15% | [4]; [8] 32% | [4]; at 50.0 µM 20.8% | [5]; [7] 14% | [5]; [8] 24% | [5]; at 50.0 µM 11.1% | [6]; [7] 9% | [6]; [8] 38% | [6]; at 50.0 µM 32.9%
active: [1]; [8] 85% | [1]; at 50.0 µM 83.5%

CCc1cc2c([nH]c3ccccc32)c(C)c1CCN(C)C
inactive: [1]; [7] -1% | [1]; [8] 23% | [1]; at 50.0 µM 35.1% | [2]; [7] 4% | [2]; [8] 23% | [2]; at 50.0 µM 3.65% | [3]; [7] 3% | [3]; [8] 46% | [3]; at 50.0 µM 1.45% | [4]; [7] -11% | [4]; [8] 24% | [4]; at 50.0 µM -14.6% | [5]; [7] -9% | [5]; [8] -5% | [5]; at 50.0 µM 12.6% | [6]; [7] -5% | [6]; [8] 43% | [6]; at 50.0 µM 69.8%

Cc1ccc(S(=O)(=O)N(c2ccccc2-c2ccccc2)C(C)C(=O)O)cc1 (stereo not given)
inactive: [1]; [7] 2% | [1]; [8] 67% | [2]; [7] 13% | [3]; [7] 20% | [3]; [8] 62% | [4]; [7] 3% | [5]; [7] 4% | [5]; [8] 66% | [6]; [7] 5%
active: [1]; at 50.0 µM 92.3% | [2]; [8] 80% | [2]; at 50.0 µM 88.3% | [3]; at 50.0 µM 96% | [4]; [8] 76% | [4]; at 50.0 µM 91.5% | [5]; at 50.0 µM 82.5% | [6]; [8] 87% | [6]; at 50.0 µM 94.3%

O=C1Oc2ccccc2C1c1ccccc1 (stereo not given)
active: [1]; [8] 90% | [2]; [8] 87% | [3]; [8] 91% | [4]; [8] 92% | [5]; [8] 95% | [6]; [8] 93%
inactive: [1]; [7] 16% | [1]; at 50.0 µM 28.6% | [2]; [7] 1% | [2]; at 50.0 µM 35.5% | [3]; [7] 4% | [3]; at 50.0 µM -2.1% | [4]; [7] 10% | [4]; at 50.0 µM 8.4% | [5]; [7] -1% | [5]; at 50.0 µM 34.5% | [6]; [7] 1% | [6]; at 50.0 µM 27.5%

CCC[CH2][Sn]1([CH2]CCC)[O]C(=O)CN=Cc2c(ccc3ccccc23)[O]1
inactive: [1]; [7] 47% | [1]; [8] 47% | [3]; [7] 38% | [3]; [8] 38% | [4]; [7] 48% | [4]; [8] 48% | [5]; [7] 53% | [5]; [8] 53% | [6]; [7] 67% | [6]; [8] 67%
active: [1]; at 50.0 µM 91.2% | [2]; [7] 74% | [2]; [8] 74% | [2]; at 50.0 µM 94% | [3]; at 50.0 µM 92.9% | [4]; at 50.0 µM 92.6% | [5]; at 50.0 µM 92.6% | [6]; at 50.0 µM 91.7%

O=C(N=c1sc2ccccc2s1)N=c1sc2ccccc2s1
inactive: [1]; [7] 1% | [1]; [8] 10% | [1]; at 50.0 µM 45.9% | [2]; [7] 35% | [2]; [8] -14% | [2]; at 50.0 µM -2.6% | [3]; [7] 14% | [3]; [8] -20% | [3]; at 50.0 µM 47.6% | [4]; [7] -32% | [4]; [8] 6% | [5]; [7] -11% | [5]; [8] 7% | [5]; at 50.0 µM 29.6% | [6]; [7] -20% | [6]; [8] 10% | [6]; at 50.0 µM 50%
active: [4]; at 50.0 µM 84%

[N-]=[N+]=Nc1c(Cc2ccccc2)c(=O)oc2ccccc12
active: [1]; [8] 73% | [2]; at 50.0 µM 73.9% | [3]; [8] 73% | [3]; at 50.0 µM 75.7% | [5]; [8] 87% | [5]; at 50.0 µM 77.7% | [6]; [8] 82%
inactive: [1]; [7] 15% | [1]; at 50.0 µM 65.3% | [2]; [7] -8% | [2]; [8] 58% | [3]; [7] 3% | [4]; [7] 11% | [4]; [8] 35% | [4]; at 50.0 µM 58.8% | [5]; [7] -17% | [6]; [7] -3% | [6]; at 50.0 µM 66.9%

CC(=O)OCc1ccc(O)c2ncccc12
active: [1]; [8] 74% | [1]; at 50.0 µM 95.7% | [2]; [8] 83% | [2]; at 50.0 µM 94% | [4]; [8] 75% | [5]; [8] 74%
inactive: [1]; [7] -127% | [2]; [7] -49% | [3]; [7] -51% | [3]; [8] 45% | [3]; at 50.0 µM 54.2% | [4]; [7] -44% | [4]; at 50.0 µM 41% | [5]; [7] -56% | [5]; at 50.0 µM 67.1% | [6]; [7] -103% | [6]; [8] 54% | [6]; at 50.0 µM 55%

CCCC(=O)NC1=C(Cl)C(=O)c2ccccc2C1=O
active: [1]; [7] 100% | [1]; [8] 99% | [1]; at 50.0 µM 91.8% | [2]; [7] 100% | [2]; [8] 100% | [2]; at 50.0 µM 92.5% | [3]; [7] 100% | [3]; [8] 100% | [3]; at 50.0 µM 92.5% | [4]; [7] 90% | [4]; [8] 99% | [4]; at 50.0 µM 91.5% | [5]; [7] 100% | [5]; [8] 99% | [5]; at 50.0 µM 89.7% | [6]; [7] 101% | [6]; [8] 99% | [6]; at 50.0 µM 87.5%

Source: PubChem BioAssay (NCI)
